A short description of experiment [1]: qHTS for Inhibitors of Plasmodium falciparum (GB4) proliferation (AID 504315). Further: nearly all actives have a fitted effect of over 50% in size. Further: potency means the concentration at half of the fitted maximal effect. A digest of the protocol:
(§1)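 Parasite growth measured as SYBR Green DNA fluorescence (ex 485, em 535 nm) after overnight lysis following 72 h culture at 37 °C, 0.3% parasitemia, 2.5% hematocrit. Values normalized against DMSO and 0.29 uM artemisinin controls, with plate-stack correction.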
Background: qHTS replaces the single test concentration by a dilution series.

A short description of experiment [2]: qHTS for Inhibitors of Plasmodium falciparum (HB3) proliferation (AID 504318). Further: nearly all actives have a fitted effect of over 60% in size. A digest of the protocol: as §1
Experiment [3] addresses Atrial natriuretic peptide receptor 1 (Homo sapiens) (UniProt P16066). Description: Natriuretic polypeptide receptor (hNpr1) antagonism - Pilot CMLD screen (AID 1347052; calls by dose curve;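 further: HEK293 cells with hNpr1 stimulated by hNppA peptide at 0.1 nM; cGMP level read as GloSensor luciferase luminescence after agonist stimulation; series mostly up to about 9.2 µM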).
The nature of experiment [4]: qHTS for Inhibitors of Plasmodium falciparum (7G8) proliferation (AID 504316). Further: potency means the concentration at half of the fitted maximal effect; nearly all actives have a fitted effect of over 65% in size. Put shortly: as §1
The nature of experiment [5]: qHTS for Inhibitors of Plasmodium falciparum (CP250) proliferation (AID 504320). Put shortly: as §1

Three compounds from PubChem BioAssay (NCATS) can be followed below.

Molecules are shown by their SMILES. Results filed as inconclusive are left out. Active and inactive are the calls of the source. Unless noted, the call rests on the fitted dose curve; in most records, active means well fitted curve in the direction sought with a large enough effect; inconclusive means small, poorly fitted or top-dose-only effect, or another doubt; inactive means no such curve, though single readings can be large; an effect the other way counts as inactive or inconclusive.

Sequence of Atrial natriuretic peptide receptor 1 (Homo sapiens) (P16066 whole entry, looked up): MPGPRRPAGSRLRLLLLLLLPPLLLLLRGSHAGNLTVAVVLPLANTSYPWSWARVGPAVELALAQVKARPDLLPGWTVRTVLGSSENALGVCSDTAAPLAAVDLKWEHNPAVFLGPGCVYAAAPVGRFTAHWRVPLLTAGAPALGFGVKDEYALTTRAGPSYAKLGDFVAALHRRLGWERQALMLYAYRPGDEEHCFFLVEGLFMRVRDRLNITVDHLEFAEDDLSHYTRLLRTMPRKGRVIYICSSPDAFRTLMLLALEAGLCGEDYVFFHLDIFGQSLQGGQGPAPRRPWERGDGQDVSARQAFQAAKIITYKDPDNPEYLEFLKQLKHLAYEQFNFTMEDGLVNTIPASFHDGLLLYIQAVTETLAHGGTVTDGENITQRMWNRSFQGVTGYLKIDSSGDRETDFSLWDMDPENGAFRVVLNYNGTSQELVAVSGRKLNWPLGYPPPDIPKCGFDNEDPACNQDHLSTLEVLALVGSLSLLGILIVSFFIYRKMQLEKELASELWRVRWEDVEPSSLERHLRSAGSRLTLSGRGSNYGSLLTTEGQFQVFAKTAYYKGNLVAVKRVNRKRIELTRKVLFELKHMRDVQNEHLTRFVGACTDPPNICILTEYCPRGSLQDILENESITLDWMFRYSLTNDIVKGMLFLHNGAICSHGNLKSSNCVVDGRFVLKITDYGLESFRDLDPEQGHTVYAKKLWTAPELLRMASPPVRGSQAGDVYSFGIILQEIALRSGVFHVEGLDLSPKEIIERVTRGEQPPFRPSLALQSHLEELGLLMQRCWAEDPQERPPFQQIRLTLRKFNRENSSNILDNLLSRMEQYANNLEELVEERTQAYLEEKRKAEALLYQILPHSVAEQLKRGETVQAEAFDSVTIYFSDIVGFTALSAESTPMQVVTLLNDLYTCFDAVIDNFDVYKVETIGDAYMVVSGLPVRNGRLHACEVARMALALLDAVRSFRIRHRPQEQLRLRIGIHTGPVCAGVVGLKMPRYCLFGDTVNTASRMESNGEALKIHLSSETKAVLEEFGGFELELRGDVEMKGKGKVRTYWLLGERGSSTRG

For the compound `CCN1C(=NCc2cccc(C(F)(F)F)c2)NC(c2cccc(F)c2)C(C(=O)OC)=C1C` (stereo not given), the Potency in experiment [1] is 0.757 µM (active). Further, the Potency entry in experiment [2] and in experiment [3] was “inactive” throughout.
As to `COc1cccc([C@@H]2Oc3ccc(OC)cc3C[C@@H]2OC(=O)N[C@H]2CCCc3ccccc32)c1`, the Potency result in experiment [1], in experiment [5] and in experiment [3] was “inactive” throughout. Further, in experiment [4], the Potency is 1.51 µM (active).
Take `O=C1[C@H]2[C@@H]3[C@@H](O)[C@H](O)CC(=NOCc4ccccc4)[C@@H]3CC[C@H]2C(=O)N1Cc1ccc2c(c1)OCO2`: the Potency entry in experiment [1], in experiment [2] and in experiment [3] was “inactive” each time.
